Screening data as filed in PubChem.
HT1080 IDH1KD tx: kills HT-1080 cells with IDH1 knockdown; HT-1080 IDH1 knockdown viability, ATP luminescence, 48 h; Potency, µM (series often up to 46.1 µM), without a hit: at the top dose activity, negative = toxicity, hits mostly cytotoxic; actives 2% (n = 360,000);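 also: potency is read from the fitted curve at half-maximal effect; 0% = DMSO wells and -100% = cell-free medium wells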
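IDH1KD HT-1080 cells, 750/well, RPMI + 5% FBS; compound pinned after 2 h settling; 48 h, 37 °C; CellTiter-Glo luminescence; % activity normalised to DMSO and no-cell wells; curves fitted, classed by r2 and efficacy.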
IL1B secr inh: blocks inflammasome-driven IL-1 beta release. activity change, % at 57.5 µM. THP-1 LPS/ATP IL-1B secretion, AlphaLISA, 16 h; hits give low values. AID 743279. actives 4.7% (n = 360,000); in the data active = activity change below about -50%; inconclusive = mostly about -30% to -49%
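Secreted IL-1B measured by AlphaLISA bead assay after 16 h compound exposure of THP-1 cells; compounds (final up to 57.5 uM) added 1 h before LPS (250 ng/mL) and ATP (1.25 mM) stimulation; lower signal means less secretion.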
HT1080NT lethal: kills 2HG-producing HT-1080-NT fibrosarcoma cells | HT-1080-NT fibrosarcoma viability, CellTiter-Glo ATP luminescence, 48 h | Potency, µM (highest dose often 46.1 µM), without a hit: top-dose activity, negative = less viability, hits mostly cytotoxic | actives 1.6% (n = 360,000);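 also: NT is the 2HG producing partner of a matched IDH1 knockdown line; potency is read from the fitted curve at half-maximal effect; 0% = DMSO-treated cells and -100% = media-only wells without cells; nearly all actives have a fitted effect of over 55% in size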
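Read-out is CellTiter-Glo luminescence after 10 minutes at room temperature, following 48 hours' compound treatment of HT-1080-NT cells (750 cells/well, RPMI, 5% FBS, 37 degrees C).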
TDP1 cell noCPT: qHTS for Inhibitors of human tyrosyl-DNA phosphodiesterase 1 (TDP1): qHTS in cells in absence of CPT; DT40 Tdp1-/- hTDP1 cells, no CPT, ATP luminescence, 48 h; actives 15% (n = 420,000); Potency, µM (doses to about 46.2 µM), for inactives: top-dose activity change, negative = growth inhibition, usual class: inhibitors; also: potency is read from the fitted curve at half-maximal effect; nearly all actives have a fitted effect of over 55% in size
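Stably hTDP1-transfected Tdp1-null chicken DT40 cells were treated with library compounds minus camptothecin and grown for at least 48 hr at 37 °C, after which cellular ATP was quantified by luminescence.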
DT40 TDP1 CPT: growth inhibition of DT40 Tdp1-/-;hTDP1 cells with camptothecin (screen for TDP1 inhibitors). Potency, µM (top dose mostly 46.2 µM), without a hit: top-dose activity change, negative = growth inhibition, usual class: inhibitors. actives 12% (n = 420,000). chicken DT40 Tdp1-/-;hTDP1 cells + 20 nM CPT, ATP luminescence, 48 h; also: potency is read from the fitted curve at half-maximal effect; nearly all actives have a fitted effect of over 55% in size
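Cell growth measured by CellTiter-Glo luminescence after a minimum 48 h, 37 C compound exposure with 20 nM CPT in Tdp1-knockout DT40 cells stably expressing hTDP1, seeded 400/well; qHTS titration format.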
Starred values were filed as active, the others as inactive; [ ] = remark or other dose. Shown are actives, neighbours in structure and some others; about 19% of the full set was active somewhere. Unless noted, calls follow the shape of the dose curve; as a rule, active = well fitted curve in the direction sought with a large enough effect; inconclusive = small, poorly fitted or top-dose-only effect, or another doubt; inactive = no such curve, though single readings can be large; an effect the other way counts as inactive or inconclusive. Unless noted, % is scaled to controls: 0 for no effect and ±100 for the full control effect.

Brc1cccc(-c2nnc(SCc3ccon3)n2-c2ccccc2)c1 was read as HT1080 IDH1KD tx -21%, IL1B secr inh -15, HT1080NT lethal -2%, TDP1 cell noCPT 15µM* and DT40 TDP1 CPT inconclusive.
For CC1=C(C)CS(=O)N(c2ccc(S(N)(=O)=O)cc2)C1 (centres undefined) the results were HT1080 IDH1KD tx -6%, IL1B secr inh -93*, HT1080NT lethal -24%, TDP1 cell noCPT 23µM* and DT40 TDP1 CPT 13µM*.
Screening O=C(N/N=C/C=C\c1ccco1)c1ccccn1 returned HT1080 IDH1KD tx -20%, IL1B secr inh -5, HT1080NT lethal inconclusive, TDP1 cell noCPT 16µM* and DT40 TDP1 CPT 9.2µM*.
`O=C(Nc1ccc(Cl)c(S(=O)(=O)N2CCOCC2)c1)c1cc2ccccc2oc1=O` gave HT1080 IDH1KD tx 9%, IL1B secr inh 7, HT1080NT lethal 4%, TDP1 cell noCPT inconclusive and DT40 TDP1 CPT inconclusive.
`CCOC(=O)c1ccc(NC(=S)NC(=O)c2cncc(Br)c2)cc1` gave HT1080 IDH1KD tx 7%, IL1B secr inh 22, HT1080NT lethal 8%, TDP1 cell noCPT -15% and DT40 TDP1 CPT -19%.
Screening O=C(CN(c1cc(C(F)(F)F)ccc1Cl)S(=O)(=O)c1ccccc1)NCCc1ccccc1 returned TDP1 cell noCPT 21µM* and DT40 TDP1 CPT inconclusive.
`C[C@H](CO)N1C[C@H](C)[C@H](CN(C)Cc2ccc(Oc3ccccc3)cc2)Oc2ccc(NC(=O)Nc3cccc4ccccc34)cc2CC1=O` gave HT1080 IDH1KD tx -17%, IL1B secr inh 4, HT1080NT lethal -3%, TDP1 cell noCPT inconclusive and DT40 TDP1 CPT inconclusive.
`Cc1ccccc1Cn1cnc2ccccc21` gave HT1080 IDH1KD tx -11%, IL1B secr inh -10, HT1080NT lethal 3%, TDP1 cell noCPT 21µM* and DT40 TDP1 CPT 18µM*.
Screening O=C(NCCCn1ccnc1)/C(=C\c1ccccc1Cl)NC(=O)c1ccccc1 returned HT1080 IDH1KD tx 8%, IL1B secr inh -3, HT1080NT lethal 2%, TDP1 cell noCPT -1% and DT40 TDP1 CPT -4%.
For CC[C@@]1(C(=O)OC)N[C@H](CN(C)C(=O)Nc2ccc(Cl)cc2)[C@@H]2C(=O)N(Cc3ccccc3)C(=O)[C@@H]21 the results were HT1080 IDH1KD tx -4%, IL1B secr inh -15, HT1080NT lethal -3%, TDP1 cell noCPT -24% and DT40 TDP1 CPT -28%.
For Cc1noc(C)c1CSc1nc2ccccc2c(=O)n1-c1ccc(Cl)cc1 the results were HT1080 IDH1KD tx 7.1µM*, IL1B secr inh -8, HT1080NT lethal 10µM*, TDP1 cell noCPT 15µM* and DT40 TDP1 CPT 18µM*.
For CCCN1CNc2c(c(=O)[nH]c(=S)n2CCc2ccsc2)C1 the results were HT1080 IDH1KD tx 20%, HT1080NT lethal 15%, TDP1 cell noCPT inconclusive and DT40 TDP1 CPT -19%.
Screening CC(C)Cn1c(N)c(C(=O)COC(=O)Cc2cccc(C(F)(F)F)c2)c(=O)n(C)c1=O returned HT1080 IDH1KD tx -5%, IL1B secr inh 11, HT1080NT lethal -13%, TDP1 cell noCPT 21µM* and DT40 TDP1 CPT 16µM*.
COC(=O)c1sc2nc(CSc3ccc(Br)cc3)[nH]c(=O)c2c1C was read as HT1080 IDH1KD tx 0%, IL1B secr inh 35, HT1080NT lethal 1%, TDP1 cell noCPT 21µM* and DT40 TDP1 CPT inconclusive.
Screening Cc1ccnc2c1ccc1ccccc12 returned HT1080 IDH1KD tx 1%, IL1B secr inh -26, HT1080NT lethal 1%, TDP1 cell noCPT 9% and DT40 TDP1 CPT -4%.
Screening Cc1ccc(OCCNC(=O)[C@H]2O[C@@H](n3ccc(N)nc3=O)[C@H](O)[C@@H]2O)cc1C returned HT1080 IDH1KD tx 7%, IL1B secr inh -10, HT1080NT lethal 10%, TDP1 cell noCPT 7% and DT40 TDP1 CPT 16%.
Screening O=C(Nc1nnc(-c2cccs2)o1)c1cc(-c2ccccc2)nc2ccccc12 returned HT1080 IDH1KD tx inconclusive, IL1B secr inh 82, HT1080NT lethal inconclusive, TDP1 cell noCPT 15µM* and DT40 TDP1 CPT 13µM*.
Screening O=C(Nc1cccc(F)c1)N1CC[C@@]2(CCCN(C(=O)c3ccncc3)C2)C1 returned TDP1 cell noCPT -7% and DT40 TDP1 CPT 7%.
Screening O=C(N/N=C(\Cc1ncc[nH]1)c1ccccc1)c1cccnc1 returned HT1080 IDH1KD tx inconclusive, IL1B secr inh 101, HT1080NT lethal inconclusive, TDP1 cell noCPT 4.6µM* and DT40 TDP1 CPT 4.6µM*.
COc1ccc2[nH]cc(CCNc3ncncc3-c3cccc(C#N)c3)c2c1 was read as TDP1 cell noCPT inconclusive and DT40 TDP1 CPT 0.0046µM*.
For O=C(c1cccc(F)c1)N1CCC2(CC1)CCN(c1ccncc1)CC2 the results were TDP1 cell noCPT 18µM* and DT40 TDP1 CPT 7.3µM*.
O=C(NC(=S)NNS(=O)(=O)c1ccc(Cl)cc1)c1cccnc1 was read as HT1080 IDH1KD tx 11%, IL1B secr inh 33, HT1080NT lethal 7%, TDP1 cell noCPT inconclusive and DT40 TDP1 CPT -24%.
For CC(Sc1nnc(NC2CCCCC2)s1)C(=O)Nc1ccc2c(c1)C(=O)c1ccccc1C2=O (centres undefined) the results were HT1080 IDH1KD tx -8%, IL1B secr inh -3, HT1080NT lethal -14%, TDP1 cell noCPT 21µM* and DT40 TDP1 CPT inconclusive.
For O=C(NCc1nnc2n1CCN(Cc1ccc(C(F)(F)F)cc1)CC2)c1ccccn1 the results were TDP1 cell noCPT -13% and DT40 TDP1 CPT 3%[9.04 µM].
Cc1ccccc1N1C(=O)c2cc(S(N)(=O)=O)c(Cl)cc2NC1C (centres undefined) was read as HT1080 IDH1KD tx 13%, IL1B secr inh 4, HT1080NT lethal 18%, TDP1 cell noCPT -5% and DT40 TDP1 CPT -14%.
`CSc1ccccc1NC(=O)CO/N=C(\C)c1cc2ccccc2o1` gave HT1080 IDH1KD tx -11%, IL1B secr inh inconclusive, HT1080NT lethal -3%, TDP1 cell noCPT inconclusive and DT40 TDP1 CPT inconclusive.
Screening Cc1nsc2nc3c(F)c(F)c(F)c(F)c3cc12 returned HT1080 IDH1KD tx inconclusive, IL1B secr inh -97*, HT1080NT lethal 0%, TDP1 cell noCPT inconclusive and DT40 TDP1 CPT inconclusive.
CN(C)c1ccc(/C=N/NC(=O)c2ccccn2)cc1 was read as HT1080 IDH1KD tx inconclusive, IL1B secr inh -14, HT1080NT lethal inconclusive, TDP1 cell noCPT inconclusive and DT40 TDP1 CPT -19%.
